# About 15 (0.007%) of roughly 200,000 compounds were called active. No stated cut-off is given here; in the data, active means displacement above about 50%; inactive means the rest. The list comes from a sample in which actives are over-represented; it also holds similar structures and randomly drawn compounds.
# Target: E3 ubiquitin-protein ligase XIAP (Homo sapiens) (UniProt P98170)
# Test: small molecules displacing peptide from XIAP – biochemical, IAP family, fluorescence polarization (AID 1018)
# Conditions: XIAP BIR domain, at 20 µM, hits give high values
# Chain of E3 ubiquitin-protein ligase XIAP (Homo sapiens) (P98170 whole entry, looked up): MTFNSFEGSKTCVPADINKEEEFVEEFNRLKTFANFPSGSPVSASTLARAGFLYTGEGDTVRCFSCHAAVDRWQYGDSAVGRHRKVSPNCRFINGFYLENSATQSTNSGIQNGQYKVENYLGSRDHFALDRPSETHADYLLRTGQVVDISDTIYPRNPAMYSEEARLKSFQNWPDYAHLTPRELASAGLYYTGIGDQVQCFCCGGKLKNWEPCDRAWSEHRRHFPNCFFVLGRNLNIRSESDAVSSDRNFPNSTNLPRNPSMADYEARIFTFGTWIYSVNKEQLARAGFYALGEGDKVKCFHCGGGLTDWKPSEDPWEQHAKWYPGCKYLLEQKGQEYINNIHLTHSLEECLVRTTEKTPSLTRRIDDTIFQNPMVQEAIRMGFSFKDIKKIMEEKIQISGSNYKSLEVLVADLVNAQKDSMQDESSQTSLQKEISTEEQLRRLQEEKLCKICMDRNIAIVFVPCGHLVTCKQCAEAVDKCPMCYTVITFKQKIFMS
row,SMILES,displacement
1,Cc1cc(C(F)(F)F)nn1CC(=O)N(C)c1ccccc1,-1.9% (inactive)
2,CCN(CC)CCNC(=O)/C(=C/c1cn(CC)c2ccccc12)NC(=O)c1cc(OC)c(OC)c(OC)c1,-5.1% (inactive)
3,CC(=O)COc1cc(C)cc2oc(=O)c(C)c(C)c12,61.1% (active)
4,CCCOC(=O)c1sc2nc3c(cc2c1N)C(=O)CCC3,-6% (inactive)
5,Cc1ccc(Sc2nc(C)cc(C)c2S(C)(=O)=O)cc1,-4.9% (inactive)
6,O=C(c1ccc(F)cc1)N1CCCCC(Sc2nnnn2-c2ccccc2)C1=O (stereo unspecified),-21.1% (inactive)
7,Cc1ccc(-c2[nH]nc3c2C(c2ccccc2OC(=O)N2CCOCC2)C(C#N)=C(N)O3)cc1 (stereo unspecified),1.4% (inactive)
8,O=C(COc1ccccc1)Nc1ccncc1,-2.7% (inactive)
9,CC(=C/c1ccc(C(C)C)cc1)/C=N/NC(=O)c1ccncc1,-6.3% (inactive)
10,Cc1sc(N)c(C#N)c1C,-1.2% (inactive)
11,CCN1/C(=C/c2ccc3cc(C)ccc3[n+]2CC)Sc2cc(C)ccc21,1.8% (inactive)
12,Cc1cccc(S(=O)(=O)NCC2CCCO2)c1 (stereo unspecified),-6.3% (inactive)
13,CCOC(=O)/C=C/S(=O)(=O)c1ccc(NC(C)=O)cc1,-2.6% (inactive)
14,O=C1c2ccccc2-c2onc3ccc(NCc4ccco4)c1c23,76.4% (inactive)
15,Cc1onc(-c2c(F)cccc2Cl)c1C(=O)N1CCc2ccccc2C1,-8.4% (inactive)
16,CS(=O)(=O)N(CC(=O)Nc1ccc2c(c1)OCO2)c1ccccc1,0.9% (inactive)
17,Cc1ccc(NC(=O)c2ccc(-n3cncn3)c([N+](=O)[O-])c2)cc1,-3.6% (inactive)
18,COc1ccc(N(CC(=O)NCCSC2CCCCC2)S(C)(=O)=O)c(OC)c1,-4.6% (inactive)
19,CCOC(=O)C1(CC2CC2)CCN(Cc2ccc(O)c(Cl)c2)CC1,-4.8% (inactive)
20,CC(C)CNC(=O)NC(=O)COc1ncnc2sccc12,-1.4% (inactive)
21,O=C(COc1cccc(NC(=O)c2cccc([N+](=O)[O-])c2)c1)c1ccc(Br)cc1,-6.2% (inactive)

row,SMILES,displacement
1,CCOc1cc(N2CCOCC2)c(OCC)cc1NC(=O)CSc1ncccn1,-8.5% (inactive)
2,O=C(O)CCCNc1cc(N2CCC3(CC2)OCCO3)c2noc3c2c1C(=O)c1ccccc1-3,87.1% (active)
3,O=C(Nc1cn(-c2ccccc2)nc1-c1ccc(Cl)cc1)c1ccccc1,-8.1% (inactive)
4,Cc1ccc(NC(=O)c2ccc(Cl)nc2)cc1,-3.5% (inactive)
5,Cc1ccc(N=N/C(=C\O)C(=O)c2ccc(Cl)cc2)cc1,-7.5% (inactive)
6,CCOC(=O)N1CCC(N2Cc3cccc(C(=O)Nc4ccc(OC)c(OC)c4)c3C2=O)CC1,1.9% (inactive)
7,CC(=O)Nc1ccccc1OCC(=O)NCCc1ccc(Cl)cc1Cl,-8.3% (inactive)
8,Cc1ccc(C(NC(N)=O)c2ccccc2C)cc1 (stereo unspecified),-1.9% (inactive)
9,Cc1nn(CCC#N)c2[nH]c(=O)cc(C(F)(F)F)c12,-4.9% (inactive)
10,CCC(C(=O)O/N=C(\N)c1ccc(Cl)cc1)c1ccccc1 (stereo unspecified),-3.6% (inactive)
11,CN1CCN(CC(O)COC(c2ccccc2)c2ccccc2)CC1 (stereo unspecified),-2.7% (inactive)
12,Cc1ccc(NC(=O)c2cccc(Cl)c2)nc1,-1.6% (inactive)
13,CN(C)CCCOC(=O)COc1ccc(C(C)(C)C)cc1,-1.4% (inactive)
14,COc1ccc(CN2C(=O)c3cccnc3C2Nc2cc(Cl)c(OC)cc2OC)cc1 (stereo unspecified),9.6% (inactive)
15,O=[N+]([O-])c1c(NCCO)cc(N2CCC3(CC2)OCCO3)c2nonc12,-5.3% (inactive)
16,N#Cc1nc(COc2ccccc2)oc1N1CCN(Cc2ccccc2)CC1,0.7% (inactive)
17,N=C1C(c2ccccc2)=C(O)CN1c1ccccc1N1CCOCC1,-6.4% (inactive)
18,CC1(C)NC(C)(C)c2nonc2/C1=N\O,-3.8% (inactive)
19,CCC(/C=N/NC(=O)C(=O)N/N=C/C(CC)CC)CC,-0.2% (inactive)
20,O=C1c2ccccc2-c2onc3ccc(NCCCn4ccnc4)c1c23,70.1% (active)
21,Cc1ccc(C)c(NC(=S)N(C)CCO)c1,-3.7% (inactive)

row,SMILES,displacement
1,CC(=O)C(C(C)=O)C1(O)C(=O)c2ccccc2C1=O,-3.4% (inactive)
2,O=C(CNC(=O)c1ccc(N2C(=O)c3ccccc3C2=O)cc1)OCC(=O)c1ccc(Cl)cc1,77.6% (active)
3,COc1cc(C)c(Cl)c(C)c1S(=O)(=O)NC1CC(C)(C)NC(C)(C)C1,-4.7% (inactive)
4,CCNS(=O)(=O)c1ccc(Br)c(OC)c1,-3.2% (inactive)
5,CCOC(=O)c1ccc(NC(=S)NCCCN2CCCCC2)cc1,-4.4% (inactive)
6,O=c1[nH]nc(CNc2ccc(OC(F)(F)F)cc2)c2ccccc12,-3.9% (inactive)
7,C#CCOCCOCCOCCNc1nc(N2CCN(C(=O)[C@H](CCCCN)n3cc([C@@H](N)C(C)CC)nn3)CC2)nc(N2CCN(C(=O)[C@H](CCCCN)n3cc([C@@H](N)CO)nn3)CC2)n1 (stereo partly specified),3.3% (inactive)
8,CC(=O)OCCNc1cc(N2CCN(C)CC2)c2noc3c2c1C(=O)c1ccccc1-3,-1.6% (inactive)
9,COc1cc2nc(CN3CCN(S(=O)(=O)c4ccc(Cl)cc4)CC3)[nH]c(=O)c2cc1OC,-6.8% (inactive)
10,Cc1cc(NC(=O)COn2nnc3ccc(Cl)cc32)no1,-5.1% (inactive)
11,CCCc1cc(-c2n[nH]c(=S)n2CC)cs1,-5.7% (inactive)
12,O=C(CN1CCc2ccccc2C1)Nc1ccc(F)cc1F,-0.5% (inactive)
13,Cc1ccccc1NC(=O)Cc1c(O)c2ccccc2[nH]c1=O,-1.1% (inactive)
14,Cc1cc(C(=O)NCc2ccc(C(=O)O)o2)c(C)o1,-8.1% (inactive)
15,CC(=O)C1C(c2cccc(F)c2)NC(=O)NC1(O)C(F)(F)F (stereo unspecified),0% (inactive)
16,CC(C)c1ccc(C2NC(=O)NC3=C2CCc2ccccc23)cc1 (stereo unspecified),52.5% (active)
17,COc1ccc(OC)c(NC(=O)C23CC4CC(C2)CC(n2cnc(Br)n2)(C4)C3)c1,-3.2% (inactive)
18,CCC(Oc1ccccc1)C(=O)N1CC(C)CC(C)C1 (stereo unspecified),2.4% (inactive)
19,COCCNC(=O)NC(=O)COC(=O)c1ccc2[nH]c3c(c2c1)CCCC3,-1.1% (inactive)

# From PubChem BioAssay AID1018 (Sanford-Burnham Center for Chemical Genomics, 2008)
